Laboratory results reported in PubChem BioAssay AID1159580 (chemical genetic matrix, 2015).
The whole screen tested about 5,500 compounds, of which about 2,000 (36%) were called active. Another 18% or so got no clear call; they are omitted. Rule as the data show it: active = normalized growth mostly below about 0.91 (no sharp cut-off); inconclusive = no clear call, values can overlap the other calls; inactive = mostly above about 0.92. Some of the results follow.

Test: chemical genetic growth profiling, strain panel (AID 1159580);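 also: tested at 20 µM; growth read once vehicle control cultures reached saturation at 30 °C; 1 = growth at the plate median or of vehicle wells; lower values mean less growth of the strain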
Conditions: S. cerevisiae deletion strains, growth OD
[1] = locus YAR019C, strain CDC15, hits give low values
[2] = locus YBL105C, strain PKC1, hits give low values
[3] = locus YBR135W, strain CKS1, hits give low values
[4] = locus YBR136W, strain MEC1, hits give low values
[5] = locus YBR160W, strain CDC28, hits give low values
[6] = locus YDL017W, strain CDC7, hits give low values
[7] = locus YDL028C, strain MPS1, hits give low values
[8] = locus YDL101C, strain DUN1, hits give low values
[9] = locus YDL108W, strain KIN28, hits give low values
[10] = locus YDL214C, strain PRR2, hits give low values
[11] = locus YDR052C, strain DBF4, hits give low values
[12] = locus YDR054C, strain cdc34, hits give low values
[13] = locus YDR226W, strain ADK1, hits give low values
[14] = locus YDR477W, strain SNF1, hits give low values
[15] = locus YER123W, strain YCK3, hits give low values
[16] = locus YER133W, strain GLC7, hits give low values
[17] = locus YFL009W, strain cdc4, hits give low values
[18] = locus YFL029C, strain CAK1, hits give low values
[19] = locus YFR003C, strain YPI1, hits give low values
[20] = locus YFR019W, strain FAB1, hits give low values
[21] = locus YFR028C, strain CDC14, hits give low values
[22] = locus YGR040W, strain KSS1, hits give low values
[23] = locus YGR052W, strain FMP48, hits give low values
[24] = locus YGR092W, strain DBF2, hits give low values
[25] = locus YHR079C, strain IRE1, hits give low values
[26] = locus YHR082C, strain KSP1, hits give low values
[27] = locus YHR205W, strain SCH9, hits give low values
[28] = locus YIL147C, strain SLN1, hits give low values
[29] = locus YJL095W, strain BCK1, hits give low values
[30] = locus YJL157C, strain FAR1, hits give low values
[31] = locus YJR016C, strain ILV3, hits give low values
[32] = locus YJR066W, strain TOR1 (second series), hits give low values
[33] = locus YJR066W, strain TOR1, hits give low values
[34] = locus YKL048C, strain ELM1, hits give low values
[35] = locus YKL067W, strain YNK1, hits give low values
[36] = locus YKL101W, strain HSL1, hits give low values
[37] = locus YKL193C, strain SDS22, hits give low values
[38] = locus YKL203C, strain TOR2, hits give low values
[39] = locus YLR113W, strain HOG1, hits give low values
[40] = locus YLR133W, strain CKI1, hits give low values
[41] = locus YLR403W, strain SFP1, hits give low values
[42] = locus YML070W, strain DAK1, hits give low values
[43] = locus YMR001C, strain CDC5, hits give low values
[44] = locus YMR205C, strain PFK2 (second series), hits give low values
[45] = locus YMR277W, strain FCP1, hits give low values
[46] = locus YNL006W, strain LST8, hits give low values
[47] = locus YNL020C, strain ARK1, hits give low values
[48] = locus YNL161W, strain CBK1, hits give low values
[49] = locus YNL183C, strain NPR1, hits give low values
[50] = locus YNL207W, strain RIO2, hits give low values
[51] = locus YNL222W, strain SSU72, hits give low values
[52] = locus YNL307C, strain MCK1 (second series), hits give low values
[53] = locus YOL078W, strain AVO1, hits give low values
[54] = locus YOL136C, strain PFK27, hits give low values
[55] = locus YOR061W, strain CKA2, hits give low values
[56] = locus YOR119C, strain RIO1, hits give low values
[57] = locus YOR231W, strain MKK1, hits give low values
[58] = locus YOR329C, strain SCD5, hits give low values
[59] = locus YPL031C, strain PHO85, hits give low values
[60] = locus YPL153C, strain RAD53, hits give low values
[61] = locus YPL204W, strain HRR25, hits give low values
[62] = locus YPL209C, strain IPL1, hits give low values
[63] = locus YPL256C, strain CLN2, hits give low values
[64] = locus YPR025C, strain CCL1, hits give low values
[65] = locus YPR111W, strain DBF20, hits give low values
[66] = strain NNK1, hits give low values
[67] = strain TSCII, hits give low values

Measured: normalized growth

C#CCSC1=NNC(c2ccccn2)S1 (stereo not drawn)
inactive: [2] 0.945 | [3] 0.928 | [4] 0.924 | [5] 0.932 | [6] 0.947 | [7] 0.917 | [9] 0.932 | [11] 0.94 | [13] 0.975 | [19] 0.957 | [28] 0.932 | [62] 0.951 | [64] 0.931 | [65] 0.928
active: [1] 0.583 | [8] 0.45 | [10] 0.163 | [12] 0.531 | [14] 0.136 | [15] 0.125 | [16] 0.162 | [17] 0.573 | [18] 0.517 | [20] 0.111 | [21] 0.763 | [22] 0.176 | [23] 0.175 | [24] 0.119 | locus YHR030C, strain SLT2, hits give low values 0.135 | [25] 0.122 | [26] 0.21 | [27] 0.123 | [29] 0.129 | [30] 0.119 | [31] 0.596 | [32] 0.124 | [33] 0.172 | [34] 0.262 | [35] 0.137 | [36] 0.173 | [37] 0.618 | [38] 0.153 | [39] 0.225 | [40] 0.152 | [41] 0.045 | [42] 0.12 | [43] 0.821 | [44] 0.167 | [45] 0.481 | [46] 0.892 | [47] 0.137 | [48] 0.738 | [49] 0.171 | [50] 0.811 | [51] 0.635 | [52] 0.151 | [53] 0.527 | [54] 0.13 | [55] 0.183 | [56] 0.139 | [57] 0.149 | [58] 0.855 | [59] 0.162 | [60] 0.126 | [61] 0.141 | [63] 0.149 | [66] 0.408 | [67] 0.541

O=C(CSC1=NNC(c2ccccn2)S1)Nc1ccccc1 (stereo not drawn)
inactive: [1] 1 | [2] 0.998 | [3] 0.994 | [4] 1 | [5] 1 | [6] 1.01 | [7] 0.998 | [8] 0.997 | [9] 1 | locus YDL132W, strain cdc53, hits give low values 0.995 | [10] 0.984 | [11] 0.994 | [12] 1 | [13] 1 | [14] 0.971 | [15] 0.951 | [16] 0.962 | [17] 1 | [18] 0.998 | [19] 1.01 | [20] 0.966 | [21] 1 | [22] 0.976 | [23] 1.08 | [24] 0.929 | [25] 1.08 | [26] 1.27 | [27] 0.97 | [28] 1 | [29] 1.08 | locus YJL128C, strain PBS2, hits give low values 0.976 | [30] 0.934 | [31] 1 | [32] 0.942 | [33] 1.27 | [34] 0.949 | [35] 0.987 | [36] 0.981 | [37] 0.997 | [38] 1.03 | [39] 1.06 | [40] 0.933 | [41] 0.92 | [42] 0.966 | [43] 1 | [44] 0.955 | [45] 1 | [46] 1.02 | [47] 0.936 | [48] 0.999 | [49] 1.01 | [50] 0.995 | [51] 1 | [52] 0.949 | [53] 0.995 | [54] 0.967 | [55] 0.96 | [56] 0.973 | [57] 1.11 | [58] 1 | [59] 0.973 | [60] 0.955 | [61] 0.923 | [62] 1 | [63] 1.03 | [64] 0.999 | locus YPR106W, strain ISR1, hits give low values 1.01 | [65] 1.01 | [66] 0.995 | [67] 0.996
